This note sets out measurements from PubChem BioAssay (NCI).

About 83,000 compounds went through this panel and 20% of them were active in at least one assay; those are over-represented in the sample as a whole.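 Plates (96-well) were seeded with cells, treated with compound at one concentration, and incubated for 48 hours before percent growth was determined.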 A number with no mark means an inactive call. The source made the active and inactive calls.

The test system of this assay is A498 renal. The assay is described as follows: NCI-60 one-dose screen, 48 h (100 = growth as untreated, 0 = no growth, -100 = all killed). As to conditions: 10 µM unless noted. The method, then: Growth inhibition of the A498 human tumor cell line is measured as a screen for anti-cancer activity. Cells are grown in 96 well plates and exposed to the test compound for 48 hours. Compounds are tested at a single concentration, which is 10^-5 M for most compounds. The reported endpoint is percent growth (GI% or GIPRCNT), where numbers from 0 - 100% represent growth inhibition, and numbers from -100% - 0 represent cell death. For example, a value of 40 represents 60% growth inhibition. A value of 0 means no net growth occurred over the course of the experiment. A value of -40 indicates 40% of cells at the beginning of the experiment died by the end of the experiment. A value of -100 means all cells are dead at the end of the experiment.
NCI-60 Human Tumor Cell Lines Screen was performed using the standard one-dose NCI protocol, which is described in more detail at https://dtp.cancer.gov/discovery_development/nci-60/default.htm.
Compounds with GIPRCNT values below 10 were considered active. Activity score was based on GIPRCNT using the following formula: […]
Score is 0 for GIPRCNT values of 100 or above, 50 for GIPRCNT values of 0, and 100 for GIPRCNT values of -100.
On to `[O-][n+]1c2ccccc2[n+]([O-])c2c3ccccc3[nH]c21`, for which the growth is -38.5% (active).

As for `COc1cc(/C=C/C(=O)/C=C/c2cc(OC)c3c(c2OC)OCO3)c(OC)c2c1OCO2`, the growth is 43%.

Regarding `CN1C(=O)CNC(=O)[C@H](NC(=O)c2nc3ccccc3cc2O)CSSC[C@H]1C(=O)NCCc1nc2ccccc2cc1O`, the growth was 131%.

`Cc1c(C(=O)NCCCc2ccccc2)sc2ncc(-c3ccc(Br)cc3)n12`: the growth was 110%.

On to `CN1CCN(Cc2ccc(NC(=O)c3cncc(C#Cc4cnccc4C#N)c3)cc2C(F)(F)F)CC1`, for which the growth was 84.9%.

As for `Cn1cc(-c2ccc3cc(-c4ccc(CC(=O)Nc5cc(C(C)(C)C)nn5C)cc4)cnc3c2)cn1`, the growth was -18.5% (active).

For `NC1CCN(c2nc(Nc3cccc(C(F)(F)F)c3)c3c(=O)[nH]ccc3n2)CC1`, the growth was 93.9%.

Turning to `CC(=O)N1CCN(c2ccc(OCC3CO[C@](Cn4ccnc4)(c4ccc(Cl)cc4Cl)O3)cc2)CC1` (stereo not given in full), the growth was 86.4%.

`COc1ccc2c(c1OC)C(=O)O[C@H]2[C@H]1c2c(cc3c(c2OC)OCO3)CCN1C`: the growth is 93.1%.

`O=CN1N=C(c2ccc(Nc3ccnc4cc(Cl)ccc34)cc2)CC1c1ccccc1` (stereo not given): the growth was 21.2%.

`COc1ccc(OC)c(/C=C2\Oc3cc(OCCN4CCC(Cc5ccccc5)CC4)ccc3C2=O)c1`: the growth is 88.6%.

`CC1=NN(c2ccc(S(=O)(=O)O)cc2)C(=O)C1N=Nc1ccc(-c2ccc(N=Nc3ccc(OS(=O)(=O)c4ccc(C)cc4)cc3)c(S(=O)(=O)O)c2)cc1` (stereo not given): the growth is 95.2%.

As for `CCCCN(C)N=Nc1ccc(C(N)=O)cc1`, the growth was 89.7%.

Turning to `Cc1cccc2c(=O)c3c(sc12)c(NCc1ccccc1)nc1ccccc13`, the growth was 72.4%.

Consider `CC(=O)OC[C@H]1OC(Sc2sc(C(=O)c3ccc(C)cc3)c(N)c2-c2nc3ccccc3s2)[C@H](OC(C)=O)[C@@H](OC(C)=O)[C@@H]1OC(C)=O` (stereo not given in full), for which the growth was 98.9%.

With `CCCC1CCC(O)(C(C)(O)C(=O)NC2C(=O)N3NCCCC3C(=O)N(O)C(C)C(=O)N3NCCCC3C(=O)N3NCC(O)CC3C(=O)NC(C)C(=O)OC2C(C)C)OC1CC` (stereo not given), the growth was -95.5% (active).

With `O=C(Cc1ccc(F)c(Cl)c1)Nc1cc(C2(C(F)(F)F)CC2)nn1CC1CCCCC1`, the growth was -33.2% (active).

Turning to `COc1cc(OCc2cccc(-c3ccc(C(O)c4nccs4)cc3)c2C)cc(OC)c1CNCCNC(C)=O` (stereo not given), the growth was 88.2%.

Regarding `COc1ccc(-c2nc3sc(-c4ccccc4)cn3n2)cc1`, the growth is 43.7%.

For the molecule `COc1nc2ccccc2cc1-c1nc2c(cnn2-c2ccccc2)c(=O)[nH]1`, the growth was 18.9%.

Consider `O=C1NC(=O)C(Cn2cnc3ccccc32)N1` (stereo not given), for which the growth is 76.6%.

`C=C1C(=O)O[C@H]2[C@H]1CC/C(COC(=O)CCSSCCC(=O)OC/C1=C/CC[C@@]3(C)O[C@H]3[C@H]3OC(=O)C(=C)[C@@H]3CC1)=C\CC[C@@]1(C)O[C@@H]21`: the growth is 72.9%.

As to `COC(=O)Nc1ccc(-c2nc(-c3cccc(OC)c3)c(-c3ccnc(Br)c3)[nH]2)cc1`, the growth was 48.4%.

With `CC1CN(C2CCCCC2)C(=S)N(c2ccccc2)C1=O` (stereo not given), the growth is 95.4%.

On to `O=C(N/N=C/[C@H](O)[C@@H](O)[C@@H](O)[C@H](O)CO)c1ccc(NC(=O)c2cccnc2)cc1`, for which the growth is 107%.

With `CCCCCCCNC(=O)CCCNc1ncnc2c1ncn2-c1cccc(C(C)O)c1` (stereo not given), the growth is 123%.

Consider `O=C(O)C(c1ccccc1)N1C(=O)CSC1=S` (stereo not given), for which the growth was 83.9%.

Take `O=[N+]([O-])c1ccccc1NCSc1ccc(Cl)cc1`: the growth is 86%.

On to `COc1ccc(/C=N/Nc2cc(=O)[nH]c3ccc(C)cc23)cc1`, for which the growth is 87.8%.

Turning to `O=C(Nc1ccc(-c2nc(-c3cccc(OCCN4CCOCC4)c3)c(-c3ccnc(Br)c3)[nH]2)cc1)c1ccccc1`, the growth was -70.5% (active).

With `COc1ccc(-c2cc3c4c(nc5ccccc5c4c2)CC(c2cc(OC)c(OC)c(OC)c2)O3)cc1` (stereo not given), the growth was 70.4%.

Regarding `CCCSc1nc2ccc(C)cc2cc1/C=[N+](\[O-])c1ccccc1`, the growth is 74.6%.

As to `CSc1nc2ccc(C)cc2cc1/C=N/O`, the growth is 85.2%.

For the molecule `Clc1ccc(C(/C=C/c2sc(Cl)nc2Cl)=N/Nc2cc(Cl)cc(Cl)c2)cc1`, the growth is 101%.

For `COc1ccc2c(c1)C(C)Cc1c(ncnc1-n1c(C)nc3ccccc31)N2C` (stereo not given), the growth was -9.67% (active).

`CCCCOc1nc2ccc(OC)cc2cc1-c1cc(-c2ccc(Cl)cc2)nc(-c2ccc(Cl)cc2)c1`: the growth is 83.5%.

In the case of `COc1cc(Nc2cn[nH]c2-c2ccc(Cl)cc2)cc(OC)c1OC`, the growth was 43.3%.

In the case of `NCCCNc1nc2ccccc2c2c(=O)c3cc(F)cc(F)c3sc12`, the growth is 43.5%.

For the molecule `O=C(N/N=C/c1c(Cl)cccc1Cl)c1ccc(C(F)(F)F)nc1Nc1cccc(C(F)(F)F)c1`, the growth is -5.26% (active).

For the molecule `CNCCCNc1nc2ccccc2c2c(=O)c3cc(OC)ccc3sc12`, the growth is 56.5%.
